# The supplement of paper PMC6555819
# Key:
# Assay in all cases: PBM binding z-score (relative to random genomic background probes); higher = stronger binding; sequences stand for … in GC…GCGATTGACAGCGTAGAATGAAGG
# [1] = test system: PPARg:RXRa DBDmut IVT, anti-RXR (DBD mutation: RXRa K156A/R161A, NR concentration 270 nM, RXRa partner concentration 90 nM)
# How it was run: (§1)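 Scanned fluorescence from custom Agilent 4×180K protein-binding microarrays was regression-normalized. Binding z-scores use random background probes as reference. Ligand-free nuclear receptor dimers were incubated on the arrays for 1 h and detected with antibodies against each partner (one per run).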
# [2] = test system: PPARg:RXRa IVT, anti-PPARg (NR concentration 270 nM, RXRa partner concentration 90 nM)
# How it was run: as §1
# [3] = test system: PPARg DBDmut:RXRa IVT, anti-PPARg (DBD mutation: PPARg1 K132A/R137A, NR concentration 270 nM, RXRa partner concentration 90 nM)
# How it was run: as §1
# [4] = test system: PPARg DBDmut IVT, anti-PPARg (DBD mutation: PPARg1 K132A/R137A, NR concentration 270 nM)
# How it was run: as §1
# [5] = test system: PPARg homodimer (NR concentration 180 nM)
# How it was run: as §1
# [6] = test system: PXR homodimer (NR concentration 270 nM)
# How it was run: as §1
# [7] = test system: RARa:RXR (NR concentration 270 nM, RXRa partner concentration 90 nM)
# How it was run: as §1
# [8] = test system: RARa homodimer (NR concentration 270 nM)
# How it was run: as §1
# [9] = test system: RARb:RXRa (NR concentration 270 nM, RXRa partner concentration 90 nM)
# How it was run: as §1
# [10] = test system: PXR:RXRa (NR concentration 270 nM, RXRa partner concentration 90 nM)
# How it was run: as §1
Sequence,PBM binding z-score [1],PBM binding z-score [2],PBM binding z-score [3],PBM binding z-score [4],PBM binding z-score [5],PBM binding z-score [6],PBM binding z-score [7],PBM binding z-score [8],PBM binding z-score [9],PBM binding z-score [10]
CTCGAAAGGTCGTGCTCAGGTGAGTACACCAAAC,1.21,2.09,1.56,1.04,2.94,0.541,4.67,0.374,4.05,
TGTCAGAGTTCAAAGGTAACGTAAGTATCCACAC,0.11,3.16,0.991,1.01,2.95,5.44,7.02,-0.164,4.47,
CCTAGTTGGTCAGGAGGTCACATACCGGATATGA,1.64,3.39,0.476,0.388,2.7,1.16,3.9,2.01,3.37,
CGTCCGAGGTCAAAGGTCAGTGAAGAGATGACGG,4.36,6.35,2.87,3.81,5.95,3.02,8.81,4.96,5.93,
GATACAGGGGCAAGGCCAGAGTACGCGTATTGAT,0.794,0.691,-0.76,-0.28,0.334,0.0474,0.0151,-0.216,1.65,
ATCAAAAGGTCGAAGGTGAGTATACCCACCCGAA,0.661,2.86,1.48,0.784,2.7,-0.118,4.72,0.445,4.05,
AGAATGAGGTTATACGTAGGTCAGGGAAGAAAGT,3.82,2.92,1.18,0.81,3.44,0.992,4.71,0.747,3.19,
ATATGTAGGTTACATCGGGGTCATTCAGGCTATG,7.87,7.63,3.44,3.24,3.92,10.3,7,1.93,3.25,
ATATGGAGGTTAGCTGGGGTCATTCAGACTAGGC,2.62,2.93,1.36,1.19,2.73,5.39,5.62,1.8,3.66,
AATACAGGGTCACTAGGCCAGAGTGGGTACGAAT,3.88,5.89,2.29,2.32,2.94,0.0148,4.01,0.459,4.03,
CCTTACGGGTCACTCTAGGTTATAGCATCGGAGT,3.21,3.69,0.202,-0.339,1.82,0.568,3.43,0.346,3.68,
CTCCAAAGGTCGGTTGAGGTGAGTATACGGATAA,0.32,1.01,0.267,-0.816,1.53,0.251,2.58,-0.204,3.18,
CGAACTAGGTCAAAGGACAGTGAGAGGCGACGTA,7.99,8.52,,1.52,1.96,-0.246,2.11,0.479,3.81,0.82
TGAATGAGGTTAAAGGTCAGGGAACGTGGCGTCG,3.7,6.46,1.94,1.25,5.36,1.01,,3.29,5.08,
ATATGTAGGTTTGGGTCATTCAGAAAGTAGGGAA,2.79,3.08,,1.3,2.99,1.25,2.47,2.33,2.07,2.17
CGAACCAGGTCACCAGGACAGTGAAGAGGTTGGA,5.49,6.38,,0.103,2.28,0.0931,3.75,0.523,4.37,2.81
CGAACTAGGTCACCAGGACAGTGGAGAGGTTGGA,8.2,8.98,,4.11,2.37,-0.106,2.81,0.103,4.39,1.37
CGAACTAGGTGACCAGGACAGTGAAGAGGTTGGA,7.15,7,,-0.325,-0.217,-0.15,0.228,-0.394,0.744,-0.13
CGAACTAGGTCACCAGGATAGTGAAGAGGTTGGA,8.36,8.68,,2.4,2.57,-0.0879,2.59,0.146,4.2,1.4
CGAACTAGGTCACCAGGACCGTGAAGAGGTTGGA,8.24,8.31,,0.567,1.94,-0.498,2.08,-0.00105,4.08,1.19
CGAACTAGGTCACCAGGACAGAGAAGAGGTTGGA,8.29,8.26,,0.828,2.46,0.0837,2.56,0.391,4.22,1.55
ATCTGTAGGTTAGGGTCATTCAGAAAGTAGGGAA,2.86,3.74,,2.08,3.23,2.1,5.21,2.2,3.58,4.42
ATATGTAGGTTAGAGTCATTCAGAAAGTAGGGAA,6.33,6.41,,1.55,1.2,0.624,0.989,1.78,1.02,0.349
CGTCCAAGGTCATAGGAGTTCAGTGAAGACAGAT,3.09,4,1.39,0.8,5.14,10.9,5.59,2.08,5.31,
CGTCAACGTTCAACTAAGGTAACGTAAAGCACGC,-0.0681,0.225,0.181,-0.155,0.349,-0.0969,2.07,0.331,0.991,
ATATGTAGGATAGGGTCATTCAGAAAGTAGGGAA,2.75,3.63,,1.68,2.36,1.46,4.19,1.52,2.69,3.47
AATACAGGGTCATTAGGCCAGAGTAGGTACGAAT,3.37,4.54,1.38,0.677,2.55,0.493,4.48,1.06,4.04,

Sequence,PBM binding z-score [1],PBM binding z-score [2],PBM binding z-score [3],PBM binding z-score [4],PBM binding z-score [5],PBM binding z-score [6],PBM binding z-score [7],PBM binding z-score [8],PBM binding z-score [9],PBM binding z-score [10]
AATACAGGGTCACTTGGCCAGAGTAGGTACGAAT,2.55,4.18,1.56,1.27,1.58,0.166,4.1,0.292,4.23,
ATATGTAGGTTCGGGTCATTCAGAAAGTAGGGAA,3.06,4.01,,1.7,2.61,1.57,3.97,1.72,2.5,3.53
ATATGTAGGTTAGCGTCATTCAGAAAGTAGGGAA,6.57,6.84,,1.38,0.87,0.0634,-0.121,0.244,0.594,-0.0758
ATATGTAGGTTAGGCTCATTCAGAAAGTAGGGAA,6.49,5.75,,1.4,0.501,0.16,-0.184,0.657,0.339,-0.124
AAATGTAGGTTAGGGTCATTCAGAAAGTAGGGAA,7.33,7.35,,1.95,3.74,2.29,4.78,1.99,3.64,4.47
CGTCCAAGGTCAATGCGAGGTCAGTGAAAGCATT,3.2,4.05,0.262,-0.0151,6.13,4.68,,1.33,5.4,
CGAACTAGGTCACAGGACAGTGAAAGGCGACGTA,8.61,8.91,,3.67,2.35,-0.238,2.22,0.616,4.11,1.38
CGAACTAGGTCACCAGGTCAGTGAAGAGGTTGGA,8.35,8.61,,0.92,2.94,0.301,4.36,1.02,4.61,3.16
CCTACTGGGTCATTCAGAGGTCATTGATCATATG,6.17,7.04,1.98,0.698,6.37,3.7,,1.17,4.51,
CCTTACAGGTCAAGGTTATAGCACGGGTGGTACG,3.89,4.19,0.977,0.925,3.36,0.575,4.39,1.94,4.65,
AGTCAAAGTTCAGGACGAGGTCACGTAAAGCACG,0.746,3.73,0.593,0.7,5.05,7.95,,2.01,,
ATATGTAGGTCAGCTGGGGTCATTCAGACTAGGC,8.08,8.21,5.33,2.2,4.29,5.2,6.74,1.6,4.57,
CGAACTAGGTCAAAGGACAGTGGAAGGCGACGTA,8.19,8.49,,1.31,1.21,-0.227,1.74,0.262,3.93,0.947
CAAACTAGGTCACAGAGGTCAAAGTTCGTGCGTA,8.27,8.9,4.88,5.18,6.43,12.2,,3.28,5.29,
ATATGTAGGCTAGGGTCATTCAGAAAGTAGGGAA,4.03,4.85,,0.962,1.74,1.05,4.04,1.2,3,3.55
CGAACTAGGTCAAAGCACAGTGAAAGGCGACGTA,7.81,8.43,,5.29,3.43,-0.325,1.71,0.149,3.8,1.01
TCTAGTAGGTCACGGAGGTCACACACGACGGGTA,7.04,8.61,4.06,4.54,5.46,7.52,,1.12,,
ATATGTAGGTAAGGGTCATTCAGAAAGTAGGGAA,5.88,6.35,,2.93,3.52,1.25,4.55,2.02,3.61,3.78
CGAACTAGGTCAAAGAACAGTGAAAGGCGACGTA,7.89,8.03,,1.2,0.602,-0.206,1.51,-0.184,3.58,0.752
TTACCAAGGTCAGCTGAGGTCGTTGATCCAACTC,2.24,3.75,0.41,0.114,1.8,3.87,4.4,0.314,5.06,
CGACCTAGGTCACCAGGACAGTGAAGAGGTTGGA,4.19,4.65,,-0.593,1.87,-0.328,2.95,-0.595,4.37,1.62
CGAACTAGGGCACCAGGACAGTGAAGAGGTTGGA,7.2,6.94,,-0.192,0.184,-0.309,-0.404,-1.02,1.42,-0.709
ATACCAAGGTCATCGTGAGGTCGTTGATACTAAC,2.34,4.3,2.33,1.42,4.01,5.81,6,1.56,5.36,
ATCGAAAGGTCGAAGGTGACTATACCCACCCGAA,0.283,2.43,0.926,0.616,2.37,0.106,4.31,0.973,3.79,
CAAACTAGGTCACCAGGACAGTGAAGAGGTTGGA,8.41,8.88,,1.44,2.71,0.166,2.97,0.827,4.28,1.87
CGAACTAGGTCACCGGGACAGTGAAGAGGTTGGA,7.85,9.13,,0.892,2.28,-0.271,3.2,0.436,4.33,1.79
